Laboratory results reported in PubChem BioAssay (NCI).
About 83,000 compounds went through this panel and 20% of them were active in at least one assay; those are over-represented in the sample as a whole.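 In brief: 96-well plates, 48 h treatment, single concentration, percent growth endpoint.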 Calls of active or inactive are those of the source. How the source made its calls: active means growth percent below 10; inactive means the rest.

Key:
Test in all cases: NCI-60 one-dose screen, 48 h (100 = growth as untreated, 0 = no growth, -100 = all killed)
T-47D breast = conditions: 10 µM unless noted
BT-549 breast = conditions: 10 µM unless noted
MDA-MB-435 melanoma = conditions: 10 µM unless noted
SW-620 colon = conditions: 10 µM unless noted
MCF7 breast = conditions: 10 µM unless noted
HCT-116 colon = conditions: 10 µM unless noted
HCC-2998 colon = conditions: 10 µM
KM12 colon = conditions: 10 µM unless noted

Measured: growth

CN[C@@H]1C[C@H]2O[C@@](C)([C@@H]1OC)n1c3ccccc3c3c4c(c5c6ccccc6n2c5c31)C(=O)N[C@H]4O
active: T-47D breast -49.2% | BT-549 breast -88.5% | MDA-MB-435 melanoma -79.4% | SW-620 colon -6.96% | MCF7 breast -46.8% | HCT-116 colon -49.3% | HCC-2998 colon -74.5% | KM12 colon -59.8%

NC1(C(=O)N[C@@H](CCO)c2ccc(Cl)cc2)CCN(c2ncnc3[nH]ccc23)CC1
active: BT-549 breast -9.59% | KM12 colon 5.76%
inactive: T-47D breast 11.7% | MDA-MB-435 melanoma 26.3% | SW-620 colon 62.7% | MCF7 breast 27.4% | HCT-116 colon 45.7% | HCC-2998 colon 46.8%

Cc1cc(-c2cc(O)ccc2Cl)cc2nnc(Nc3ccc(OCCN4CCCC4)cc3)nc12
active: T-47D breast -47.8% | BT-549 breast -50.7% | MDA-MB-435 melanoma -73.3% | SW-620 colon -74.8% | MCF7 breast -54.4% | HCT-116 colon -57.5% | HCC-2998 colon -72.6% | KM12 colon -76.2%

CCN(CC)CCCC(C)Nc1cc(-c2ccc(C(F)(F)F)cc2)c(C#N)c2nc3ccccc3n12 (stereo not drawn)
active: T-47D breast -8.16% | BT-549 breast -10.7% | MDA-MB-435 melanoma -64.8% | HCT-116 colon 3.28%
inactive: SW-620 colon 12.2% | MCF7 breast 14.1% | HCC-2998 colon 16.6% | KM12 colon 36.5%

Cc1ccc(NC(=O)c2ccc(CN3CC[C@H](N(C)C)C3)c(C(F)(F)F)c2)cc1Nc1nccc(-c2cncnc2)n1
inactive: BT-549 breast 35.9% | KM12 colon 10.4%
active: T-47D breast -58.9% | MDA-MB-435 melanoma -18.3% | SW-620 colon 8.15% | MCF7 breast 7.04% | HCT-116 colon -17.4% | HCC-2998 colon -22.7%

CNC(=O)c1ccc(Nc2ncc(C(F)(F)F)c(NCc3nccnc3N(C)S(C)(=O)=O)n2)cc1
active: T-47D breast -12.4% | BT-549 breast -5.77% | MDA-MB-435 melanoma 8.89% | SW-620 colon -4.11% | MCF7 breast 2.04% | HCT-116 colon 1.19% | HCC-2998 colon 8.5% | KM12 colon 1.91%

COc1ccc(S(=O)(=O)N(C(C)=O)c2ccccc2/C=C/c2cc[n+]([O-])cc2)cc1
active: MDA-MB-435 melanoma -50.8% | HCT-116 colon 5.12% | HCC-2998 colon 8.66%
inactive: T-47D breast 27.2% | BT-549 breast 16.2% | SW-620 colon 23.6% | MCF7 breast 15.2% | KM12 colon 14%

C[C@@H](Oc1cc(C(=O)Nc2ccc(C(=O)N3CCN(C)CC3)cc2)nnc1N)c1c(Cl)ccc(F)c1Cl
inactive: T-47D breast 59.4% | BT-549 breast 71.7% | MDA-MB-435 melanoma 68.8% | SW-620 colon 98.1% | MCF7 breast 47.1% | HCT-116 colon 49.4% | KM12 colon 23%

CC[C@H](Nc1ncnc2nc[nH]c12)c1nc2cccc(F)c2c(=O)n1-c1ccccc1
inactive: BT-549 breast 40.2% | MDA-MB-435 melanoma 82.6% | SW-620 colon 78.3% | MCF7 breast 54.4% | HCT-116 colon 65.5% | HCC-2998 colon 85.9% | KM12 colon 84.6%
active: T-47D breast -4.25%

CN1CCN(c2nc(C3=C(c4c[nH]c5ccccc45)C(=O)NC3=O)c3ccccc3n2)CC1
inactive: T-47D breast 102% | BT-549 breast 91% | MDA-MB-435 melanoma 41.8% | SW-620 colon 48.4% | MCF7 breast 95.1% | HCT-116 colon 32.4% | HCC-2998 colon 19.2% | KM12 colon 36.1%

CNC(=O)c1nn(C)c2c1C(C)(C)Cc1cnc(Nc3ccc(N4CCN(C)CC4)cc3)nc1-2
inactive: MDA-MB-435 melanoma 21.1% | SW-620 colon 11.5% | MCF7 breast 10.4% | HCC-2998 colon 10.4%
active: T-47D breast -5.71% | BT-549 breast 5.23% | HCT-116 colon 0.153% | KM12 colon 0.555%

CCN1CCN(c2nc(C)cc(N(CCNc3ccnc4cc(Cl)ccc34)Cc3ccc4c(c3)OCO4)n2)CC1
active: T-47D breast -51.7% | MDA-MB-435 melanoma -72.5% | SW-620 colon 3.4% | HCC-2998 colon -29.8%
inactive: BT-549 breast 21.5% | MCF7 breast 23.8% | HCT-116 colon 10.3% | KM12 colon 55.9%

CCCCn1c(C)nc2ccc(Nc3nc(N4CCN(C)CC4)nc4nc[nH]c34)cc21
inactive: T-47D breast 80.3% | BT-549 breast 97.5% | MDA-MB-435 melanoma 94.3% | SW-620 colon 91.8% | MCF7 breast 83% | HCT-116 colon 75.8% | HCC-2998 colon 83.6% | KM12 colon 93.6%

Cc1cn(-c2cc(NC(=O)c3ccc(C)c(Nc4nccc(-c5cnccn5)n4)c3)cc(C(F)(F)F)c2)cn1
inactive: T-47D breast 66.7% | BT-549 breast 98.8% | MDA-MB-435 melanoma 23.2% | SW-620 colon 75.5% | MCF7 breast 69% | HCT-116 colon 42.6% | KM12 colon 46.4%

Nc1c(C(=O)c2ccccc2)sc2nc(-c3cccs3)ccc12
inactive: T-47D breast 41.8% | BT-549 breast 59.6% | SW-620 colon 28.4% | MCF7 breast 34.2% | HCT-116 colon 13.3% | HCC-2998 colon 32.3% | KM12 colon 28.3%
active: MDA-MB-435 melanoma -5.48%
